A selection: hits, their analogues and other compounds. The true share with any hit is near 0.52%.
BCR signal inh – inhibitors of chronic active B-cell receptor signaling. ABC-DLBCL IkBa-CBG/CBR reporter, luminescence ratio, 4 h. Potency, µM (doses to about 46.1 µM), for the others: at the top dose activity change, negative = inhibition, actives largely listed as inhibitors. 340,000 compounds, 0.05% hits. AID 493014; active = well fitted inhibition curve with a large enough effect in the signal ratio, with a control signal flat, not every such curve was filed as active; inconclusive = small, poorly fitted or top-dose-only effect, or effect the other way, or a change in a side signal; the % refers to the signal ratio;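 note: plate controls were basal doxycycline-induced cells for no effect and cells given 10 µM MG132 for full effect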
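TMD8 ABC-DLBCL cells carrying doxycycline-inducible green luciferase fused to IkappaBalpha plus unfused red luciferase were exposed to compounds (up to 46 uM) for 4 hrs at 37C. Activity came from the overlap-corrected green/red luminescence ratio.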
USP2a inh – inhibitors of human ubiquitin-specific protease USP2a. Potency, µM (doses to about 38.3 µM), for inactives: at the top dose activity change, negative = inhibition, hits mostly inhibitors. USP2 core, Ub-CHOP2 coupled fluorogenic reporter, 485/531. O75604. 330,000 compounds, 0.01% hits;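 note: plate controls were DMSO wells for no effect and full inhibition by NEM control for full effect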
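USP2 core (10nM final) preincubated 30min RT with compound in 20mM Tris-HCl pH 8.0, 2mM CaCl2, 2mM beta-mercaptoethanol, 0.05% CHAPS; 25nM Ub-CHOP2 plus 25nM reporter substrate added, fluorescence (Ex485/Em531) read after 60min.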
RGS4 inh – human RGS4 inhibition; Transcreener GDP fluorescence polarization, RGS4-accelerated GTP hydrolysis; 390,000 compounds, 0.039% hits; P49798; Potency, µM (highest dose often 114 µM), for the others: at the top dose activity change, negative = inhibition, hits mostly inhibitors; note: nearly all actives have a fitted effect of over 75% in size
Target sequence (P49798 whole entry, looked up): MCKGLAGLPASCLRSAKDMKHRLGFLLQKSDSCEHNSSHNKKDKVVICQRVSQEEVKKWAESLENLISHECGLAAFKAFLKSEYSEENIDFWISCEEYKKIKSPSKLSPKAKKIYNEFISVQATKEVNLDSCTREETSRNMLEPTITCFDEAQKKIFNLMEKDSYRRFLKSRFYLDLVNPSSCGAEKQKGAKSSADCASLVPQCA
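MLSMR compounds (23 nl, pin-transferred) preincubated 10 min at room temperature with a 500nM (2x) first reagent, then RGS4 at 900nM (2x) plus Transcreener GDP mix added; fluorescence polarization (620/688 nm) read before and after 90 min at 30 °C.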
Eya2 phos inh – blocks the phosphatase activity of human Eya2. recombinant Eya2, OMFP fluorescence dephosphorylation (OMFP is methylfluorescein phosphate). Potency, µM (series often up to 76.9 µM), without a hit: at the highest dose activity, negative = inhibition, actives largely listed as inhibitors. 330,000 compounds, 0.006% hits. AID 488837
Target sequence (O00167 whole entry, looked up): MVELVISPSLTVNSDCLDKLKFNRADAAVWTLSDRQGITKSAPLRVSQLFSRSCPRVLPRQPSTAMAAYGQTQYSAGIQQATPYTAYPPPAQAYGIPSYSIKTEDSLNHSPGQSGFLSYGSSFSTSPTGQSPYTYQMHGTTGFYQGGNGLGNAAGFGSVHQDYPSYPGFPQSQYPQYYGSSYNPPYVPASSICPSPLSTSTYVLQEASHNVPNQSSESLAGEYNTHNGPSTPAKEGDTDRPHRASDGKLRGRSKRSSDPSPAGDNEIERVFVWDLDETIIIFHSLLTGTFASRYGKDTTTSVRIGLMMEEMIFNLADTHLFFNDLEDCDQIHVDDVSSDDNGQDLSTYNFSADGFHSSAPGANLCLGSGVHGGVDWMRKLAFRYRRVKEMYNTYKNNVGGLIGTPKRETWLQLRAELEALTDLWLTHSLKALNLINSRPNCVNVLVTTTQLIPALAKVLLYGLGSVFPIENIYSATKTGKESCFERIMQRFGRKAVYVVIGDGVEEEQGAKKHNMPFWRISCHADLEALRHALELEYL
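Eya2 protein (added as 0.2 uM solution) was preincubated with compound for 10 min at ambient temperature in 50 mM HEPES pH 7.5, 50 mM NaCl, 5 uM MgCl2, 0.05% BSA, 1 mM DTT. OMFP (added at 50 uM) then reacted 10 min; fluorescence read at 485/525 nm.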
uPA generation – blocks generation of uPA at the cell surface; AID 540303; 330,000 compounds, 0.31% hits; cell surface uPA generation assay, qHTS; Potency, µM (series often up to 38.3 µM), for inactives: at the top dose activity change, negative = inhibition, usual class: inhibitors; active = well fitted inhibition curve with a large enough effect; inconclusive = small, poorly fitted or top-dose-only effect; inactive = no such curve, though single readings can be large or run the other way; tested in mouse RAW 264.7 cells; note: nearly all actives have a fitted effect of over 55% in size
GCN5L2 inh – GCN5L2 (KAT2A) acetyltransferase inhibition; Q92830; GCN5L2 HAT assay, ThioGlo1 CoA-SH fluorescence; Potency, µM (titrated, usually from 58.9 µM), inactives show top-dose activity change, negative = inhibition, actives largely listed as inhibitors; 390,000 compounds, 0.21% hits; AID 504327
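ThioGlo1-coupled HAT assay: 20nM GCN5L2, 70uM acetyl-CoA, 75uM H3(1-25) peptide, pH 7.5. Fluorescence read at 340/540nm at start and after 20 min at room temperature.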
Starred values were filed as active, the others as inactive; i = inactive; ? = inconclusive; / = no result shown; [ ] = remark or other dose. Unless noted, calls come from the whole dose curve; as a rule, active = well fitted curve in the direction sought with a large enough effect; inconclusive = small, poorly fitted or top-dose-only effect, or another doubt; inactive = no such curve, though single readings can be large; an effect the other way counts as inactive or inconclusive. Unless noted, % is set by controls: 0 for no effect and ±100 for the full control effect; potency is the fitted concentration of half-maximal effect.

SMILES | BCR signal inh | USP2a inh | RGS4 inh | Eya2 phos inh | uPA generation | GCN5L2 inh
CCOc1cc(CNC(=O)NC2COc3ccccc3C2)cc(OCC)c1OCC (centres undefined) | / | / | -17% | / | / | 0%
NNC(=O)c1cc2sccc2s1 | 18µM* | -1% | 2% | ? | -16% | -1%
Cc1cccc(-c2nc(CSCC(=O)N3CCN(c4ccccc4)CC3)c(C)o2)c1 | / | / | 10% | / | / | -6%
C/C=C/c1ccc(O)c(OC)c1 | ? | -8% | 9% | 15% | -27% | -9%
COc1ccc2c(c1)c1c(c(=O)n(CCc3ccccc3)c(=O)n1Cc1ccc(F)cc1)n2C | / | / | 20% | / | / | 0%
COc1ccc(NS(=O)(=O)c2ccc3ccccc3c2)c2ncccc12 | 3.2µM* | -3% | 11% | 16% | -15% | -6%
O=Nc1ccc2oc(=O)ccc2c1 | / | / | 6µM* | 4% | / | ?
O=C(CCS(=O)(=O)c1ccc(Br)s1)Nc1c(F)cccc1F | / | / | 21% | / | / | 1%
COC(=O)C1=CO[C@@H](C)[C@@H]2CN3CCc4c([nH]c5ccccc45)[C@@H]3C[C@H]12 | / | / | / | / | / | 34%
O=C(Nc1ccc(Cl)cn1)c1ccccc1[N+](=O)[O-] | ? | -1% | -34% | 3% | -14% | -4%
O=C(N/N=C1/CCCc2ccccc21)c1cc([N+](=O)[O-])cc([N+](=O)[O-])c1 | 0% | -15% | / | -18% | / | -8%
COCCNC(=O)c1c(NC(=O)c2cc(=O)c3cc(Cl)ccc3o2)sc2c1CCCC2 | / | / | 12% | / | / | -8%
CC(=O)Nc1ccc2[nH]ccc2c1 | 6% | 2% | 2% | 3% | 7% | -5%
CC(C)c1ccc(/C=N/NC(=O)c2ccccc2Cl)cc1 | ? | 2% | -6% | -1% | 3.2µM* | -12%
COC(=O)/C=C/C(=O)N1CCN(c2ccccc2C)CC1 | ? | 0% | 8% | -2% | 11µM* | -3%
COC(=O)C(C)Sc1n[nH]c(=S)s1 (centres undefined) | ? | -1% | -37% | -8% | 0% | -18%
CC(C)(C)n1cnc2cc(NCc3ccccc3Cl)ccc21 | / | / | 13% | / | / | 2%
CS(=O)(=O)c1sc(C#N)c2c1C(=O)CC(c1ccccc1)C2 (centres undefined) | ? | 0% | ? | 13% | 8.9µM* | -4%
O=S(=O)(c1ccc(N2CCOCC2)c(Cl)c1)N1CCOCC1 | ? | 2% | -6% | 4% | -6% | -2%
CC1=C(c2ccc(NN=C(C#N)C#N)cc2)NNC(=O)C1 | / | / | / | / | / | -12%
COCc1cc(S(=O)c2ccc(Cl)cc2)nc(C)n1 (centres undefined) | ? | 0% | ? | -2% | 5µM* | 1%
CCN(CC)C(=O)Cn1c(=O)n(CCCCCC(=O)NCc2ccc3c(c2)OCO3)c(=O)c2sccc21 | / | / | 34% | / | / | 4%
CCCC(=O)Nc1c(I)cc(I)c(C[C@H](CC)C(=O)O)c1I | / | / | / | / | / | 1%
CSc1ccc(CCNC(=O)C2CCCN(S(=O)(=O)N(C)c3ccc(F)cc3)C2)cc1 (centres undefined) | / | / | 10% | / | / | -2%
Cc1cccc(NC(=O)Cn2nnc(C(=O)Nc3ccccc3Br)c2N)c1C | / | / | -24% | / | / | 24%
SMILES | BCR signal inh | USP2a inh | RGS4 inh | Eya2 phos inh | uPA generation | GCN5L2 inh
O=S(=O)(c1ccc(Oc2ccc3c(c2)OCO3)c(S(=O)(=O)N2CCOCC2)c1)N1CCOCC1 | / | / | -13% | / | / | /
CN(C)CC(CCCCC(CN(C)C)C(=O)c1ccccc1)C(=O)c1ccccc1 (centres undefined) | ? | 2% | -19% | 8% | 10µM* | -2%
Cc1cccc(-c2nc(CN3CCCC(C(=O)NCc4ccc(Cl)cc4)C3)c(C)o2)c1 (centres undefined) | / | / | -2% | / | / | -9%
O=C(Nc1ccc2nc(-c3ccco3)c(-c3ccco3)nc2c1)N1CCN(c2ccccn2)CC1 | ? | ? | ? | 6% | -6% | 10µM*
COc1cc(-c2ccc(N=Nc3ccc4c(S(=O)(=O)O)cc(S(=O)(=O)O)c(N)c4c3O)c(OC)c2)ccc1N=Nc1ccc2c(S(=O)(=O)O)cc(S(=O)(=O)O)c(N)c2c1O | / | / | i | / | / | 4µM*
COc1ccc(-c2nn(Cc3ccccc3)cc2C(=O)N2CCN(c3ccccn3)CC2)cc1OC | ? | 0% | -11% | 17% | -7% | 2%
COc1ccc(C(=O)Nc2ccc3[nH]ncc3c2)cc1 | ? | 0% | 11% | 9% | 3.2µM* | -9%
CCOc1ccc(NC(=O)CSc2nccn2-c2cccc(C)c2C)cc1 | / | / | -34% | / | / | -3%
Oc1ccc(-c2nc3cnccn3c2Nc2ccc3c(c2)OCCO3)cc1 | 18µM* | -6% | -12% | -22% | ? | -13%
COc1cccc(NC(=O)Cn2c(=O)n(-c3ccc(CC(=O)NCC4CCCO4)cc3)c(=O)c3ccccc32)c1 (centres undefined) | / | / | -10% | / | / | 0%
CC(C)(C)NC(=O)CSc1nccn1Cc1ccccc1 | -5% | 4% | -17% | 0% | 11% | 3.5µM*
Cc1nc(N2CCN(C(=O)c3ccco3)CC2)c2c3c(sc2n1)CC(C)CC3 (centres undefined) | ? | -8% | 14%[56.9 µM] | -10% | 2.8µM* | -16%
Cc1ccc2c(c1)N(C(=O)N1CCC(C(=O)NCc3ccccc3F)CC1)CC(C)O2 (centres undefined) | / | / | -6% | / | / | 1%
CCOC(=O)c1ccc(N=c2sc(C(=O)OC)cc(=O)n2CCCN2CCOCC2)cc1 | ? | -1% | -26% | 15% | ? | -16%
Cc1ccc(-n2ncc(Br)c(Br)c2=O)cc1 | ? | 3% | -8% | -4% | 13µM* | -8%
Oc1ccc2ccccc2c1SSc1c(O)ccc2ccccc12 | / | / | 1.7µM* | 14% | / | ?
CCOC(=O)c1sc(NC(=O)C(C)(C)C)cc1C | -23% | 1% | -20% | -22% | 11µM* | 1%
Cc1cccc(-n2c3nc(=O)[nH]c(=O)c-3cc3cc([N+](=O)[O-])ccc32)c1 | 12µM* | 1% | -53% | -1% | -13% | 2%
COc1ccccc1N1CCN(S(=O)(=O)CCNC(=O)c2cc(OC)c(OC)c(OC)c2)CC1 | -18% | -1% | 8% | 4% | 13µM* | -3%
O=C(O)CC(Sc1n[nH]c(=S)s1)C(=O)O (centres undefined) | 3% | 0% | -31% | 12% | 13% | 32µM*
COc1ccc(-c2cc(C(F)(F)F)nc(NCc3ccco3)n2)cc1OC | 0% | -2% | -35% | 12% | -10% | 22µM*

From PubChem
